Common to all, as to details: modulator concentration 10 µM
The test system of test [1] is RAW-Dual (murine macrophage reporter line). The test is described as follows: NF-kB reporter (SEAP) activity fold change vs agonist alone; higher = enhanced NF-kB activity. The essentials:
(§1)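 RAW-Dual murine macrophage reporter cells were plated at 50 000 per well in 384-well plates, pin-transferred compound to 10 μM final, and pre-incubated for 1 hour at 37 °C before a PRR agonist was added and the cells incubated overnight. NF-κB activity was read from supernatant SEAP with QUANTI-Blue at 620 nm absorbance, and IRF activity from Lucia luciferase with QUANTI-Luc by luminescence. Each signal was expressed as fold change by dividing by the mean agonist-only control on the same plate. Two replicate plates were averaged, with errors obtained by propagation.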

Test [2] has the same test system. As to the kind of experiment: IRF reporter (Lucia luciferase) activity fold change vs agonist alone; higher = enhanced IRF activity. The essentials: as §1
Test [3] has the same test system. As to the kind of experiment: viability score (confluency relative to resting cells, overnight) (fraction); higher = more viable, active = viable (0.7 or more). A digest of the protocol: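 Two confluency masks, generated with IncuCyte software over all imaged wells, were applied to IncuCyte images of RAW-Dual macrophages. The cells, in 384-well plates, had been exposed overnight to 10 μM final compound. The viability score is confluency as a fraction of resting cells, and a compound met the cutoff only with both masks above 70% of resting cells.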

Setting [4] is: agonist: CpG ODN 1826 0.5 ug/mL.

SMILES strings stand for the structures. ± gives the standard deviation.

In the case of `CC(=O)Oc1cccc2c1C(=O)c1c(OC(C)=O)cc(C(=O)O)cc1C2=O`, the NF-kB reporter worked out at 1.14 ± 0.088 in test [1] (setting [4]), 1.04 ± 0.077 in test [1] (agonist: LPS 0.1 ug/mL) and 1.01 ± 0.049 in test [1] (agonist: MPLA […]). For the same molecule, the IRF reporter in test [2] (agonist: 3'3'-cGAMP 10 ug/mL) came to 0.971 ± 0.068; in test [2] (agonist: LPS 0.1 ug/mL), 0.954 ± 0.033; in test [2] (agonist: MPLA […]), 0.939 ± 0.12. For the same molecule, in test [3], the viability score is 1 (active).

On to `Cc1cc2nc3sc(=Cc4ccc(F)cc4)c(=O)n3c2cc1C`, for which the results for the NF-kB reporter in test [1] (setting [4]), in test [1] (agonist: LPS 0.1 ug/mL) and in test [1] (agonist: MPLA […]) were 0.99 ± 0.12, 0.932 ± 0.12 and 1.04 ± 0.097, respectively. For the same molecule, the IRF reporter in test [2] (agonist: 3'3'-cGAMP 10 ug/mL) came out at 0.817 ± 0.03; in test [2] (agonist: LPS 0.1 ug/mL), 1.07 ± 0.12; in test [2] (agonist: MPLA […]), 1.07 ± 0.13. In addition, in test [3], the viability score was 1.03 (active).

As to `Clc1ccc(CN2CCN(c3ncnc4scc(-c5cccs5)c34)CC2)cc1`, the values for the NF-kB reporter in test [1] (setting [4]), in test [1] (agonist: LPS 0.1 ug/mL) and in test [1] (agonist: MPLA […]) were 0.489 ± 0.028, 1.28 ± 0.1 and 1.25 ± 0.074, respectively. For the same molecule, the IRF reporter worked out at 1.16 ± 0.072 in test [2] (agonist: 3'3'-cGAMP 10 ug/mL), 1.66 ± 0.12 in test [2] (agonist: LPS 0.1 ug/mL) and 1.51 ± 0.14 in test [2] (agonist: MPLA […]). For the same molecule, the viability score in test [3] was 0.997 (active).

Regarding `CN(C)c1nc(CNC(=O)c2cnn(-c3ccccc3)n2)nc(N2CCCC2)n1`, the NF-kB reporter in test [1] (setting [4]) was determined as 1.01 ± 0.052; in test [1] (agonist: LPS 0.1 ug/mL), 1.1 ± 0.086; in test [1] (agonist: MPLA […]) it was 1.02 ± 0.11. Besides, the IRF reporter in test [2] (agonist: 3'3'-cGAMP 10 ug/mL) is 1.05 ± 0.054; in test [2] (agonist: LPS 0.1 ug/mL) it was 1.26 ± 0.08; in test [2] (agonist: MPLA […]), 1.13 ± 0.31. Further, the viability score in test [3] was 1.02 (active).

`CN1CCN(C2=Nc3ccccc3Oc3ccc(Cl)cc32)CC1.O=C(O)CCC(=O)O`: the NF-kB reporter was 0.411 ± 0.052 in test [1] (setting [4]), 0.796 ± 0.081 in test [1] (agonist: LPS 0.1 ug/mL) and 1.07 ± 0.1 in test [1] (agonist: MPLA […]). Moreover, the values for the IRF reporter in test [2] (agonist: 3'3'-cGAMP 10 ug/mL), in test [2] (agonist: LPS 0.1 ug/mL) and in test [2] (agonist: MPLA […]) were 0.548 ± 0.12, 0.722 ± 0.13 and 0.672 ± 0.15, respectively. Further, the viability score in test [3] was 0.92 (active).

On to `COc1ccc(Br)c(C(=O)N2CCCC2CS(=O)(=O)c2ccccc2)c1` (stereo unspecified), for which the NF-kB reporter is 0.982 ± 0.12 in test [1] (setting [4]), 1.08 ± 0.085 in test [1] (agonist: LPS 0.1 ug/mL) and 0.957 ± 0.075 in test [1] (agonist: MPLA […]). Besides, the IRF reporter in test [2] (agonist: 3'3'-cGAMP 10 ug/mL) was determined as 0.988 ± 0.051; in test [2] (agonist: LPS 0.1 ug/mL), 0.984 ± 0.098; in test [2] (agonist: MPLA […]) it was 0.876 ± 0.11. Moreover, in test [3], the viability score was 1 (active).

Take `CN1C2CCCC1CC(NC(=O)c1nn(C)c3ccccc13)C2.Cl` (stereo unspecified): the NF-kB reporter in test [1] (setting [4]) came out at 0.712 ± 0.31; in test [1] (agonist: LPS 0.1 ug/mL), 0.879 ± 0.044; in test [1] (agonist: MPLA […]), 0.984 ± 0.069. Further, the IRF reporter worked out at 0.873 ± 0.034 in test [2] (agonist: 3'3'-cGAMP 10 ug/mL), 1.13 ± 0.16 in test [2] (agonist: LPS 0.1 ug/mL) and 1.03 ± 0.19 in test [2] (agonist: MPLA […]). The viability score in test [3] is 0.998 (active).

Regarding `COc1ccc(CN2CCN(C(c3ccc(F)cc3)c3ccc(F)cc3)CC2)c(OC)c1OC.Cl.Cl`, the NF-kB reporter in test [1] (setting [4]) came to 0.742 ± 0.032; in test [1] (agonist: LPS 0.1 ug/mL) it was 0.927 ± 0.084; in test [1] (agonist: MPLA […]), 0.916 ± 0.049. Besides, the results for the IRF reporter in test [2] (agonist: 3'3'-cGAMP 10 ug/mL), in test [2] (agonist: LPS 0.1 ug/mL) and in test [2] (agonist: MPLA […]) were 0.604 ± 0.038, 1.02 ± 0.24 and 1.17 ± 0.47, respectively. For the same molecule, the viability score in test [3] was 0.985 (active).

Turning to `COc1cc2c(cc1OC)C1C(=O)c3ccc4c(c3OC1CO2)C=CC(C)(C)O4` (stereo unspecified), the NF-kB reporter in test [1] (setting [4]) came to 0.92 ± 0.071; in test [1] (agonist: LPS 0.1 ug/mL), 0.99 ± 0.096; in test [1] (agonist: MPLA […]), 1.55 ± 0.14. In addition, the IRF reporter in test [2] (agonist: 3'3'-cGAMP 10 ug/mL) was 0.853 ± 0.04; in test [2] (agonist: LPS 0.1 ug/mL), 1.62 ± 0.26; in test [2] (agonist: MPLA […]) it was 2.12 ± 0.42. Besides, in test [3], the viability score is 0.986 (active).

As to `CCCCCCCCCCCCCCCCOc1nc2ccc(C)cc2c(=O)o1`, the NF-kB reporter amounted to 1.1 ± 0.32 in test [1] (setting [4]), 1.09 ± 0.057 in test [1] (agonist: LPS 0.1 ug/mL) and 0.961 ± 0.13 in test [1] (agonist: MPLA […]). Moreover, the IRF reporter came to 0.921 ± 0.034 in test [2] (agonist: 3'3'-cGAMP 10 ug/mL), 1.27 ± 0.15 in test [2] (agonist: LPS 0.1 ug/mL) and 1.08 ± 0.23 in test [2] (agonist: MPLA […]). The viability score in test [3] was 1 (active).

As for `C=C1C(=O)OC2CC3(C)CCCC(C)C3=CC12` (stereo unspecified), the NF-kB reporter in test [1] (setting [4]) was found to be 0.85 ± 0.054; in test [1] (agonist: LPS 0.1 ug/mL), 0.72 ± 0.068; in test [1] (agonist: MPLA […]), 0.685 ± 0.06. Besides, the IRF reporter in test [2] (agonist: 3'3'-cGAMP 10 ug/mL) came out at 0.0319 ± 0.0039; in test [2] (agonist: LPS 0.1 ug/mL) it was 0.738 ± 0.059; in test [2] (agonist: MPLA […]) it was 0.839 ± 0.15. For the same molecule, the viability score in test [3] is 0.73 (active).

`CCCCNC(=O)Cc1ccc(Br)cc1`: the NF-kB reporter in test [1] (setting [4]) was 0.947 ± 0.15; in test [1] (agonist: LPS 0.1 ug/mL), 0.904 ± 0.11; in test [1] (agonist: MPLA […]) it was 0.913 ± 0.11. The IRF reporter in test [2] (agonist: 3'3'-cGAMP 10 ug/mL) came out at 0.986 ± 0.052; in test [2] (agonist: LPS 0.1 ug/mL), 1.29 ± 0.25; in test [2] (agonist: MPLA […]), 1.4 ± 0.33. Further, the viability score in test [3] was 0.989 (active).

For the molecule `O=C(NN=Cc1c(O)ccc2ccccc12)c1ccccc1Br`, the figures for the NF-kB reporter in test [1] (setting [4]), in test [1] (agonist: LPS 0.1 ug/mL) and in test [1] (agonist: MPLA […]) were 1.43 ± 0.11, 1.24 ± 0.091 and 1.14 ± 0.092, respectively. Moreover, the results for the IRF reporter in test [2] (agonist: 3'3'-cGAMP 10 ug/mL), in test [2] (agonist: LPS 0.1 ug/mL) and in test [2] (agonist: MPLA […]) were 0.612 ± 0.1, 1.05 ± 0.074 and 0.873 ± 0.057, respectively. The viability score in test [3] is 0.989 (active).
